In the supplement of paper PMC10849652:
About 8,800 targets were measured; listed, in parts, are those with a hit and a random draw of the rest. About 0.5% of all pairs of compound and target were hits. Unmarked numbers belong to inactive results.

How the values were obtained:
Assay in all cases: log2 fold change, soluble protein after heating vs DMSO (PISA); higher = thermal stabilisation; K562 lysate, 10 uM; active = over 0.2 and 3.5 SD of the protein, either way, in both replicates (recomputed)
lapatinib = compound: CS(=O)(=O)CCNCc1ccc(-c2ccc3ncnc(Nc4ccc(OCc5cccc(F)c5)c(Cl)c4)c3c2)o1 [lapatinib]
In short: (§1)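 Dounce homogenisation of K562 pellets in PBS pH 7.4 with 1 mM MgCl2 produced a crude extract, used at 1 mg/mL protein. Exposure to 10 μM compound lasted 30 min, and aliquots were then heated for 3 min across 48°C-58°C, pooled and brought to 0.5% NP-40 at 4°C. The supernatant after 21,000xg for 90 min was quantified by TMTpro 16plex LC-MS/MS with channel sums equalised. Duplicate values are given as log-two fold change in thermal stability relative to solvent controls.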

pictilisib = compound: CS(=O)(=O)N1CCN(Cc2cc3nc(-c4cccc5[nH]ncc45)nc(N4CCOCC4)c3s2)CC1 [pictilisib]
In short: as §1

crizotinib = compound: C[C@@H](Oc1cc(-c2cnn(C3CCNCC3)c2)cnc1N)c1c(Cl)ccc(F)c1Cl [crizotinib]
In short: as §1

[1] = compound: C[C@H](C1=CC=C(C=C1)C(=O)NC2=C3C=CNC3=NC=C2)N
In short: as §1

duvelisib = compound: C[C@H](Nc1ncnc2nc[nH]c12)c1cc2cccc(Cl)c2c(=O)n1-c1ccccc1 [duvelisib]
In short: as §1

gandotinib = compound: Cc1cc(Nc2cc(CN3CCOCC3)c3nc(C)c(Cc4ccc(Cl)cc4F)n3n2)n[nH]1 [gandotinib]
In short: as §1

tozasertib = compound: Cc1cc(Nc2cc(N3CCN(C)CC3)nc(Sc3ccc(NC(=O)C4CC4)cc3)n2)n[nH]1 [tozasertib]
In short: as §1

doramapimod = compound: Cc1ccc(-n2nc(C(C)(C)C)cc2NC(=O)Nc2ccc(OCCN3CCOCC3)c3ccccc23)cc1 [doramapimod]
In short: as §1

bafetinib = compound: Cc1ccc(NC(=O)c2ccc(CN3CC[C@H](N(C)C)C3)c(C(F)(F)F)c2)cc1Nc1nccc(-c2cncnc2)n1 [bafetinib]
In short: as §1

[2] = compound: Cc1cccc(CC(=O)N2CCc3c2ccc(-c2cn(C)c4ncnc(N)c24)c3F)n1
In short: as §1

Chain of UniProt O00767 (O00767 whole entry, looked up): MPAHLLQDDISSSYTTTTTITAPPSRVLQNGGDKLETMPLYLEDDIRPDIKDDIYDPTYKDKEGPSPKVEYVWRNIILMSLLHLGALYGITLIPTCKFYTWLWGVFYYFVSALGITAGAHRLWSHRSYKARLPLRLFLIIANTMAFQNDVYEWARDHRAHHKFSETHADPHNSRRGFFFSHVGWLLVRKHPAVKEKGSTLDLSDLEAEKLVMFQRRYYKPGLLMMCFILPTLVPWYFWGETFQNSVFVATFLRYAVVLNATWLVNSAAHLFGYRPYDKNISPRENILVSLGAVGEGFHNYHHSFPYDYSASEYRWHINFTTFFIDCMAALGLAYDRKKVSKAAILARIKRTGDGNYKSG
Chain of UniProt P04049 (P04049 whole entry, looked up): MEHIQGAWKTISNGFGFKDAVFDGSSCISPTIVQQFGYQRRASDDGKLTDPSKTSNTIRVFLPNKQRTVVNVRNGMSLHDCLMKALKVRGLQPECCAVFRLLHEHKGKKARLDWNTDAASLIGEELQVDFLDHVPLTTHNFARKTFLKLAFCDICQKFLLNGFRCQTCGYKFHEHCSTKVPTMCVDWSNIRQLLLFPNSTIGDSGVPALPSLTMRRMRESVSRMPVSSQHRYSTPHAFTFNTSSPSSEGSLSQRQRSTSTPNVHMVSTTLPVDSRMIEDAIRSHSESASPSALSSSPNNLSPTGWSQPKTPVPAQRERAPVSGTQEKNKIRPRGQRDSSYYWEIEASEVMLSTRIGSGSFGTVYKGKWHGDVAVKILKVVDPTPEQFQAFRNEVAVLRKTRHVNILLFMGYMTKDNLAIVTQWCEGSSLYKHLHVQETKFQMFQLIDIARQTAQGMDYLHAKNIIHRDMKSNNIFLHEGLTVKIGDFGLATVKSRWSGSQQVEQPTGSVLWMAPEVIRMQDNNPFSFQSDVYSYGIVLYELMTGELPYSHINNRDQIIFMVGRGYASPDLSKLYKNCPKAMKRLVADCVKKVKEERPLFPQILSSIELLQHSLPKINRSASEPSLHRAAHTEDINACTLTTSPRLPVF
Chain of UniProt Q00765 (Q00765 whole entry, looked up): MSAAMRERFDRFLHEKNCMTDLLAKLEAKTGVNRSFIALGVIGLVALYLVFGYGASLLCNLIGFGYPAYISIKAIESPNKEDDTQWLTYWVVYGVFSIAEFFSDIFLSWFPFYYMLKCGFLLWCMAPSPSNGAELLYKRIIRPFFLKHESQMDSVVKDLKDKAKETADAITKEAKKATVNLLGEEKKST
Chain of UniProt Q9BWH6 (Q9BWH6 whole entry, looked up): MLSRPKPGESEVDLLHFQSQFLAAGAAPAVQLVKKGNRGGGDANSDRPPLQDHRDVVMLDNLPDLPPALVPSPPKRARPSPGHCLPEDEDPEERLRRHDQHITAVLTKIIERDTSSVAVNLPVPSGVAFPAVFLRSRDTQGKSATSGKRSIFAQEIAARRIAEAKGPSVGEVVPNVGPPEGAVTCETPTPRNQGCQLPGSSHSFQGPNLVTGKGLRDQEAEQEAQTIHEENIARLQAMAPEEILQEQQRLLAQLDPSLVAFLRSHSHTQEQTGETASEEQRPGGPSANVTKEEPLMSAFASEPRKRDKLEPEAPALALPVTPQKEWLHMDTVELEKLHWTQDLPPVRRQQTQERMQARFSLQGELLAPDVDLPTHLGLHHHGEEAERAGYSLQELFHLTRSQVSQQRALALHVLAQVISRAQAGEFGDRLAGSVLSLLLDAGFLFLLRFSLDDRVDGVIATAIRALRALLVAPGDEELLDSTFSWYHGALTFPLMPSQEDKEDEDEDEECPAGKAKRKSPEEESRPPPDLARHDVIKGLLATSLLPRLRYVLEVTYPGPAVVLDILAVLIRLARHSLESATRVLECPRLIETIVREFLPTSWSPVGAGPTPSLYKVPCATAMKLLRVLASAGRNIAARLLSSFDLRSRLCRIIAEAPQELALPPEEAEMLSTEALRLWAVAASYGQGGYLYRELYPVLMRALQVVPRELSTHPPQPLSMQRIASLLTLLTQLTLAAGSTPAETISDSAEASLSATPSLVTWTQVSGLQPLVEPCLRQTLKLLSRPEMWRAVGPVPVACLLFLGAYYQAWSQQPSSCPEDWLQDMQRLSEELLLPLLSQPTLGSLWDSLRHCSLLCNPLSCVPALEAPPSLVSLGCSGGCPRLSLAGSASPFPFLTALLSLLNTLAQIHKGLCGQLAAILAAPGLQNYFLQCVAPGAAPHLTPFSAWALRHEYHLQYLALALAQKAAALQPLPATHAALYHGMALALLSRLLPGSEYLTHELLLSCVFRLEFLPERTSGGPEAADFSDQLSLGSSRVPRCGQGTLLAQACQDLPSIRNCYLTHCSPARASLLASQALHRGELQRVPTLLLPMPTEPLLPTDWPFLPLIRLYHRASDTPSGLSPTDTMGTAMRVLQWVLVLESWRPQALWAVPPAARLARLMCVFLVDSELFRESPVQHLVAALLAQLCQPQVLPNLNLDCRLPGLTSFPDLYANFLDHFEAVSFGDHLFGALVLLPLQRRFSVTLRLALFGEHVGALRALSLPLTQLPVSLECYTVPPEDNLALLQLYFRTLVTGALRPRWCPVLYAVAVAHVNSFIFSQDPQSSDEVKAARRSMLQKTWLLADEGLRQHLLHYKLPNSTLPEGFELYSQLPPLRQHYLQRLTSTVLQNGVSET
Chain of UniProt P23921 (P23921 whole entry, looked up): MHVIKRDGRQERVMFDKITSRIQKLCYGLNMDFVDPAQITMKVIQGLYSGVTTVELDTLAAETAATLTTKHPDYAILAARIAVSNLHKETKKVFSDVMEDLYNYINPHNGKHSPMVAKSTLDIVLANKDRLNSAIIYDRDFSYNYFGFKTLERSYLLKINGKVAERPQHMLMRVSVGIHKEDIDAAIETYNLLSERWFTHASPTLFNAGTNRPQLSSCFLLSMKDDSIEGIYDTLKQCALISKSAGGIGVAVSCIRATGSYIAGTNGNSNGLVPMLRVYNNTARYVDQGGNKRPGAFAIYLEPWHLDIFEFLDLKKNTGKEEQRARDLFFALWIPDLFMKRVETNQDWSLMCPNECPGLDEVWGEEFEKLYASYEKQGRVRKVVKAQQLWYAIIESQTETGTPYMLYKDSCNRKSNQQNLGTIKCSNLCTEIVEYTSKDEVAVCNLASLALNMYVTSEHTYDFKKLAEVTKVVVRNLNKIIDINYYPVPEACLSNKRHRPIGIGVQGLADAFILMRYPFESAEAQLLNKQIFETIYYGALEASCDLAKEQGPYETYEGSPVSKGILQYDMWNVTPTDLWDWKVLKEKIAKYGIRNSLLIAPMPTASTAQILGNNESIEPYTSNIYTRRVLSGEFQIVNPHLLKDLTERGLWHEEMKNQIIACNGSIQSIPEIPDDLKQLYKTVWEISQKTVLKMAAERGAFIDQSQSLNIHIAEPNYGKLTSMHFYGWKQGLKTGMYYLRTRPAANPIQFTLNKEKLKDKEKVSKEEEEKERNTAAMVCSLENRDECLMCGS
Chain of UniProt Q8WWV3 (Q8WWV3 whole entry, looked up): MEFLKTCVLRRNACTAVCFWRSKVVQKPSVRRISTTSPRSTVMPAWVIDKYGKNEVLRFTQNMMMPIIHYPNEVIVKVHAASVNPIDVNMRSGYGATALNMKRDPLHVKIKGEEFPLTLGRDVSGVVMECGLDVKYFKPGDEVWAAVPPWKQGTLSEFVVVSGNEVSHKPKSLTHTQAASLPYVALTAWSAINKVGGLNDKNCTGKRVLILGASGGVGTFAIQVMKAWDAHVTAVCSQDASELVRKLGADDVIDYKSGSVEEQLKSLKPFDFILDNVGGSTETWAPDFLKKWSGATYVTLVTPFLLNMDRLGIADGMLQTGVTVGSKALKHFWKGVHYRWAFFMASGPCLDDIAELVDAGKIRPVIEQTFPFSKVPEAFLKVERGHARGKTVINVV
Chain of UniProt Q9NW64 (Q9NW64 whole entry, looked up): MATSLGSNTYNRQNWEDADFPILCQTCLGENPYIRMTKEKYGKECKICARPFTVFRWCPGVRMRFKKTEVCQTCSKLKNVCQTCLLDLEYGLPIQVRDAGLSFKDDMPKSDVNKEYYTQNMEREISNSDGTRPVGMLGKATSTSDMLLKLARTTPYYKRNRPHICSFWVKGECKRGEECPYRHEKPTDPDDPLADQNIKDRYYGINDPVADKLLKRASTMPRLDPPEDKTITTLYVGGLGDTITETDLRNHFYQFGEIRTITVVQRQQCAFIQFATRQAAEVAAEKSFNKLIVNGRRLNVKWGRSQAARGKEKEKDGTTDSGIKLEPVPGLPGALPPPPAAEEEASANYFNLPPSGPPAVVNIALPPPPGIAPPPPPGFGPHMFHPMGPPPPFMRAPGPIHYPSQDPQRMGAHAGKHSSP
Chain of UniProt O75446 (O75446 whole entry, looked up): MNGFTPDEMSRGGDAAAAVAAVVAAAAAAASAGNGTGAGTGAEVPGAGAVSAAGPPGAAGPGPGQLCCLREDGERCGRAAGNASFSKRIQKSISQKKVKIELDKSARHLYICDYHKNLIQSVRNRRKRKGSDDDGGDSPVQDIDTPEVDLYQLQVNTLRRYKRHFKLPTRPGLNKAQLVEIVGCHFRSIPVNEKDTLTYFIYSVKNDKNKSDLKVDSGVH
Chain of UniProt Q9Y3T6 (Q9Y3T6 whole entry, looked up, one chain of several): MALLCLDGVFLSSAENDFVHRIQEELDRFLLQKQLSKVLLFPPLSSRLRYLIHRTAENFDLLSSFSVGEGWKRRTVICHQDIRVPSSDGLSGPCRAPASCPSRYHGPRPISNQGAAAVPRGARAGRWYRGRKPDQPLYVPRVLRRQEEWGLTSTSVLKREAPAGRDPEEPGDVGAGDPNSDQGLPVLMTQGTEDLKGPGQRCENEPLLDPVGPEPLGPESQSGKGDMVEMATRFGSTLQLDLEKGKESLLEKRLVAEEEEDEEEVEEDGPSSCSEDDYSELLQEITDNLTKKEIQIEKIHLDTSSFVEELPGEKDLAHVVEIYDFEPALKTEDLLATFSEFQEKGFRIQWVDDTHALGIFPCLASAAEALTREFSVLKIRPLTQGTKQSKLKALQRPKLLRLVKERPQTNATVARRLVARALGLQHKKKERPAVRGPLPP

| Target | log2 fold change (lapatinib) | log2 fold change (pictilisib) | log2 fold change (crizotinib) | log2 fold change [1] | log2 fold change (duvelisib) | log2 fold change (gandotinib) | log2 fold change (tozasertib) | log2 fold change (doramapimod) | log2 fold change (bafetinib) | log2 fold change [2] |
| --- | --- | --- | --- | --- | --- | --- | --- | --- | --- | --- |
| SAP30 (UniProt O75446) | -0.064 | -0.036 | 0.044 | 0.042 | 0.004 | -0.036 | -0.056 | 0.013 | -0.073 | 0.012 |
| RIOK1 (UniProt Q9BRS2) | -0.044 | 0.197 | -0.015 | 0.92 (active) | 0.037 | -0.138 | 0.008 | 0.025 | -0.056 | -0.134 |
| RAPGEF2, A0A2R8YGD3 | -0.014 | 0.015 | 0.024 | -0.431 (active) | 0.018 | 0.038 | 0.014 | -0.039 | -0.171 | 0.266 |
| RFC4 (UniProt P35249) | -0.01 | -0.004 | -0.027 | -0.065 | 0.01 | -0.028 | -0.027 | 0.035 | -0.018 | 0.041 |
| R3HCC1 (UniProt Q9Y3T6) | -0.018 | -0.049 | 0 | -0.034 | 0 | 0.089 | 0.006 | 0.044 | 0.002 | 0.08 |
| RELN (UniProt P78509) | 0.047 | 0.047 | -0.022 | -0.104 | 0.002 | 0.057 | -0.002 | -0.044 | -0.042 | 0.08 |
| RTN4IP1 (UniProt Q8WWV3) | -0.02 | 0.017 | -0.021 | 0.056 | 0.072 | -0.057 | 0.009 | -0.016 | 0.059 | -0.048 |
| SCD (UniProt O00767) | 0.059 | 0 | -0.08 | -0.443 (active) | 0.067 | 0.155 | 0.065 | 0.077 | -0.053 | 0.273 |
| RAB3IL1 (UniProt E9PK89) | -0.025 | 0.063 | 0.039 | 0.045 | -0.036 | 0.006 | 0.059 | -0.117 | -0.094 | 0.057 |
| RIOK3 (UniProt O14730) | 0.026 | -0.032 | -0.031 | 0.021 | -0.007 | -0.009 | -0.008 | 0.036 | -0.021 | 0.008 |
| SASS6 (UniProt Q6UVJ0) | 0.001 | -0.056 | -0.01 | 0.099 | -0.018 | -0.076 | 0.004 | -0.01 | -0.032 | -0.054 |
| RBM22 (UniProt Q9NW64) | -0.01 | -0.011 | 0.038 | 0.034 | 0.008 | -0.019 | 0.026 | 0.072 | 0.001 | -0.016 |
| RDX (UniProt P35241) | -0.018 | 0.02 | 0.063 | 0.546 (active) | 0.005 | -0.093 | -0.005 | -0.045 | 0.077 | -0.136 |
| RPAP1 (UniProt Q9BWH6) | -0.012 | -0.027 | -0.026 | -0.026 | 0.021 | -0.002 | 0.018 | 0.001 | -0.041 | 0 |
| RPL28 (UniProt P46779) | 0.01 | 0.047 | 0.043 | 0.234 | 0.018 | -0.098 | -0.018 | -0.046 | 0.056 | -0.059 |
| RAP1B (UniProt P61224) | 0.009 | -0.006 | 0.008 | 0.215 (active) | -0.045 | -0.036 | 0 | 0.017 | 0.17 | -0.021 |
| RRM1 (UniProt P23921) | 0.003 | 0.01 | -0.025 | -0.004 | -0.052 | -0.028 | -0.036 | -0.017 | -0.018 | 0.001 |
| RECQL5 (UniProt O94762) | 0.277 | 0.06 | 0.049 | 0.084 | 0.029 | -0.15 | 0.031 | -0.008 | -0.062 | -0.09 |
| RAC2 (UniProt P15153) | -0.057 | 0.016 | -0.018 | -0.05 | -0.026 | -0.025 | -0.062 | -0.014 | -0.042 | 0.031 |
| RPL36AL (UniProt Q969Q0) | 0.05 | 0.031 | 0.216 | 0.01 | -0.033 | -0.038 | 0.047 | -0.131 | 0.137 | 0.003 |
| RAF1 isoform 2 (UniProt P04049) | 0.077 | 0.014 | -0.047 | 0.046 | -0.014 | -0.118 | 0.025 | 0.025 | -0.004 | -0.016 |
| RALA (UniProt P11233) | -0.017 | -0.022 | 0.012 | -0.3 (active) | 0 | 0.158 | -0.009 | 0.014 | 0.029 | 0.217 (active) |
| SCAF1 (UniProt Q9H7N4) | -0.06 | -0.107 | -0.011 | 0.017 | -0.337 | -0.074 | -0.023 | 0.052 | -0.27 | -0.096 |
| REEP5 (UniProt Q00765) | -0.001 | -0.026 | 0.024 | -0.11 | 0.01 | 0.061 | -0.052 | -0.03 | -0.027 | 0.055 |
| RALGAPB (UniProt Q86X10) | 0.021 | -0.062 | -0.088 | -0.09 | 0.103 | -0.06 | 0.062 | 0.046 | -0.043 | 0.103 |
| SDHC (UniProt Q99643) | 0.002 | 0.071 | 0.032 | -0.244 | 0.004 | 0.179 | -0.067 | 0.016 | -0.004 | 0.133 |
| SEC24D isoform 2 (UniProt O94855) | 0.016 | -0.03 | 0 | 0.031 | 0.017 | -0.02 | 0.005 | 0 | -0.026 | -0.019 |
| RPN2 (UniProt P04844) | -0.048 | -0.006 | -0.004 | -0.074 | -0.003 | 0.039 | -0.003 | 0 | -0.032 | 0.06 |
| QTRT2 isoform 4 (UniProt Q9H974) | -0.016 | -0.037 | -0.018 | -0.297 (active) | -0.008 | 0.185 | 0.003 | -0.029 | -0.089 | 0.256 (active) |
| RPLP0P6 (UniProt Q8NHW5) | 0.003 | 0.033 | -0.013 | 0.014 | 0.016 | -0.013 | -0.005 | 0.001 | 0.274 (active) | 0.034 |
